Compound activity as filed in PubChem BioAssay.
This excerpt belongs to a sample that is enriched for hits.
A1 inhib: A1 inhibition | MEF A1-2A-BIM cells, caspase-Glo luminescence, 3 h; percent of clofoctol signal, DMSO as zero | caspase activation, % (concentration not given with the values) | 0.51% of 21,000 active | AID 2241;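 active = most replicate scores above 10, or exactly half above 10 with mean activity above 10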;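 note: effector caspase 3 and 7 activity cleaving a DEVD luciferin substrate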
Of the large screens only hits and unclear results are named; the others gave an inactive call.

C[C@H]1CC[C@@H]2[C@@H](C(=O)c3c(O)c([C@]4(O)CC[C@@H](O)[C@H]5O[C@H]54)cn(O)c3=O)[C@@H](C)C=C[C@H]2C1	A1 inhib 46
COc1ccc(CC(=O)Nc2c3c(nn2-c2ccc(C)cc2)CSC3)cc1	none
Cc1[nH]c2ccccc2c1C(c1c(C)[nH]c2ccccc12)C(C)C	none
COc1ccc(/C=c2/[nH]/c(=C\C(=O)c3ccccc3)c(=O)[nH]c2=O)cc1OC	none
Cc1noc(C)c1NC(=O)Nc1ccc2c(c1)C(=O)N([C@H](C)CO)C[C@H](C)[C@@H](CN(C)C)O2	none
COC(=O)CN(Cc1ccccc1)S(=O)(=O)c1ccc(C)cc1	none
CSc1ccc(-c2cccs2)nn1	none
O=C(O)CCC(=O)Nc1nc2n(n1)C(c1ccccc1)CC(=O)N2 (configuration not stated)	none
CCCCC1CCC(C(=O)Nc2c3c(nn2-c2ccc(F)cc2)CS(=O)(=O)C3)CC1 (configuration not stated)	A1 inhib 15
CC(=O)Nc1cc(C(=O)NCCN(C)C)ccc1Sc1ccc(Cl)cc1	none
COc1ccc(CNC(=O)Cn2c3ccccc3c3nc(=O)cc(C)n32)cc1	none
O=C1OCCN/C1=C\C(=O)c1ccccc1	none
Cc1ccc(S(=O)(=O)c2ccc(-c3ccccc3)cc2)cc1	none
CCc1ccc(N=Cc2c(O)[nH]c(=S)[nH]c2=O)cc1	none
CN(C)CCNC(=O)c1ccc2c(=O)n(Cc3ccc4c(c3)OCO4)c(=S)[nH]c2c1	none
Cc1ccc(CNCc2c(C(=O)O)c(C)n(Cc3ccccc3)c2C)cc1	none
CCOC(=O)N1CCN(C(=O)c2cccn3c(=O)c4cc5ccccc5cc4nc23)CC1	none
CC(C)(C)C(=O)Cn1nnc(-c2cccc(C(F)(F)F)c2)n1	none
C=CCNC(=O)c1ccc2c(c1)N(Cc1cccc(Cl)c1)C(=O)c1ccccc1S2	none
CN(C)c1ccc(C(=C2C=CC(=[N+](C)C)C=C2)c2ccc(N(C)C)cc2)cc1	A1 inhib 58
Oc1cccc(-c2nc3ccc4ccccc4c3c3c2CCCC3)c1	none
O=C(NCCOc1ccccc1-c1ccccc1)c1cccc2ccccc12	none
O=C(CSc1nc2ccccc2c(=O)n1Cc1ccco1)c1ccccc1	none
Fc1ccccc1N1CCN(CCCNc2nc(=S)[nH]c3ccccc23)CC1	none
CCNC(=O)c1ccc2c(c1)sc1nc(-c3ccccc3)cn12	none
CCC(C)[C@H]1C(=O)O[C@H](C(C)C)C(=O)N(C)[C@@H](C(C)C)C(=O)O[C@H](C(C)C)C(=O)N(C)[C@@H](C(C)C)C(=O)O[C@H](CC(C)C)C(=O)N1C (some centres not stated)	A1 inhib 45
CCCNC(=O)c1cc2c(s1)CS(=O)(=O)C2	none
CC(C)(C)C(=O)Nc1nnc(SCc2ccc(Cl)cc2Cl)s1	none
O=C(Nc1ccc(OC(F)(F)F)cc1)OC1CN(C(c2ccccc2)c2ccccc2)C1	none
CCOC(=O)c1c(-c2ccccc2)oc2ccc(O)c(CSCC(=O)Nc3ccccc3)c12	none
CC1(C)CC(=O)C(C=NCc2ccco2)=C(O)C1	none
O=C(/C=c1\[nH]/c(=C/c2ccc(F)cc2)c(=O)[nH]c1=O)c1ccccc1	A1 inhib 12
CC(C)c1ccc(NS(=O)(=O)Cc2ccccc2)cc1	none
O=C(NC1CC1)c1ccc2c(c1)N(Cc1ccccc1)C(=O)CS2	none
CCCNC(=O)c1[nH]c2ccccc2c1Sc1ccc(Cl)cc1	none
CCC(Sc1nc2cc3c(cc2c(=O)n1Cc1ccco1)OCO3)C(=O)NCc1ccc(C)cc1 (configuration not stated)	A1 inhib 15
O=C(Nc1cc(-c2ccc(Cl)cc2)nn1-c1ccc(F)cc1)C1CCC1	none
Cc1nn(-c2ccccc2)c(-n2cccc2)c1C(=O)N1CCCC1	none
O=C(NC1CCCC1)c1cc(=O)[nH]c2ccc(Br)cc12	none
Cc1[nH]c2ccccc2c1Sc1ccccc1	A1 inhib 11
CSC(SC)=C(C#N)C(=O)c1cccc(C(F)(F)F)c1	A1 inhib 48
CN(C)CCNC(=O)c1cc2c(s1)-c1ccc(Cl)cc1SC2	A1 inhib 39
FC(F)(F)c1cc(N2CCC(n3cccc3)CC2)c2ccccc2n1	none
NC(=O)c1ccccc1NC(=O)CC(c1ccccc1)c1ccccc1	none
N#CC(C(=O)c1cccc(C(F)(F)F)c1)=C1SCCCCS1	none
CNC[C@@H]1Oc2ccc(NC(=O)Nc3c(C)noc3C)cc2C(=O)N([C@H](C)CO)C[C@H]1C	A1 inhib 16
CCc1ccc(N=Cc2c(O)n(-c3ccccc3)c(=O)c3ccccc23)cc1	A1 inhib 41
O=c1c2ccccc2nc2c3ccccc3c(N3CCOCC3)nn12	none
CCc1cc(C)cc(OCCn2cc(C=C3C(=O)NC(=O)NC3=O)c3ccccc32)c1	A1 inhib 39
c1ccc(-c2ccccc2NC2=NCCS2)cc1	none
O=C(NCCc1ccccc1)c1cc(-c2ccccc2)nc2ccccc12	none
C[C@H]1CN([C@@H](C)CO)C(=O)c2cc(NS(=O)(=O)c3cccs3)ccc2O[C@H]1CN(C)C(=O)Nc1ccccc1	none
NS(=O)(=O)c1ccc(CCNC(=O)c2cccn3c(=O)c4cc5ccccc5cc4nc23)cc1	A1 inhib 13
COc1ccc(-n2nc3c(c2NC(=O)/C=C\c2ccc4c(c2)OCO4)CS(=O)(=O)C3)cc1	none
C[C@@H]1CN([C@H](C)CO)C(=O)c2cc(NS(=O)(=O)c3cccs3)ccc2O[C@H]1CN(C)C(=O)Nc1ccc(F)cc1	none
CCC(Sc1nc2cc3c(cc2c(=O)n1Cc1ccco1)OCO3)C(=O)Nc1ccccc1OC (configuration not stated)	none
CC(C)N1C(=O)S/C(=C/c2cc(Br)c(OCC(=O)O)c(Br)c2)C1=O	none
Cc1ccc(S(=O)(=O)N[C@@H](Cc2ccccc2)C(=O)CCl)cc1	A1 inhib 16
Cc1ccccc1NC(=S)N1CCC(N(C)C(C)C)CC1	none
CCCCN(C)Cc1c(O)ccc2c(=O)c(-c3ccccc3OC)c(C(F)(F)F)oc12	none
CC(NC(=O)COc1ccccc1C(C)(C)C)c1ccccc1 (configuration not stated)	none
Nc1cccc(-c2cc3c(Oc4cccc(O)c4)ncnc3[nH]2)c1	A1 inhib 23
COc1ccc(NC(=O)NC2c3ccccc3Oc3ccccc32)cc1OC	none
CCOC(=O)Cn1cc(/C=C2\C(=O)NC(=O)N(c3ccc(F)cc3)C2=O)c2ccccc21	none
Cn1c(O)c(C=Nc2cccc(CO)c2)c2ccccc21	none
COc1ccc(Cl)cc1NC=C1C(=O)OC2(CCCCC2)OC1=O	none
CC(C)Nc1cnn(C23CC4CC(CC(C4)C2)C3)c(=O)c1Cl	none
C[C@H](CO)N1C[C@H](C)[C@H](CN(C)C(=O)Nc2ccc(C(F)(F)F)cc2)Oc2ccc(NS(=O)(=O)c3cccs3)cc2C1=O	A1 inhib 12
N#Cc1c(N2CCN(C(=S)NCc3ccccc3)CC2)nc(-c2ccccc2)c2c1CCCC2	none
O=c1cc(N2CCOCC2)oc2c1ccc1ccccc12	none
CC1(C)CC(=O)C(C2C3=C(CC(C)(C)CC3=O)Oc3ccc(Br)cc32)C(=O)C1 (configuration not stated)	none
CC1CCC(NC(=O)Cn2ncc3c4ccccc4n(Cc4ccccc4)c3c2=O)CC1 (configuration not stated)	none
CSc1nc(Nc2cccc(C(F)(F)F)c2)cc(C(F)(F)F)c1C#N	none
CNC[C@@H]1Oc2ccc(NC(=O)Nc3c(C)noc3C)cc2C(=O)N([C@@H](C)CO)C[C@@H]1C	none
O=C(NC(=O)c1c(Cl)cccc1Cl)Nc1nc2cc(F)ccc2s1	none
O=c1cc(N2CCOCC2)oc2c(-c3ccccc3)cccc12	A1 inhib 11
Cc1ccc(S(=O)(=O)N(C)CC(=O)Nc2ccc(S(N)(=O)=O)cc2)cc1	none
